The text below walks through data of PubChem BioAssay (Tox21).

Where “and” joins values, the source holds several entries; their conditions need not be identical. Equal entries are not always repeated. Inconclusive results are not listed. Some structures have more than one record in an assay (separate samples or runs), and their calls can disagree. Calls of active or inactive are those of the source. Unless noted, calls come from the whole dose curve; as a rule, active = well fitted curve in the direction sought with a large enough effect in the repeat runs; inconclusive = weak or mixed curves; inactive = no such curve, though single readings can be large; an effect the other way counts as inactive or inconclusive.

A short description of experiment [1]: qHTS assay to identify small molecule agonists of H2AX - cell viability counter screen (AID 1224847; calls by dose curve; note: nearly all actives have a fitted effect of over 30% in size; note: potency is the fitted concentration of half-maximal effect). In short, it runs like this: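 Compounds tested at 15 concentrations were incubated 3 hr at 37C with wild-type CHO-K1 cells; cellular ATP-based luminescence (CellTiter-Glo) indicated viability.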
A short description of experiment [2]: qHTS RealTime-Glo MT Cell Viability Assay in HepG2 cells - 24 hour (AID 1224867). Note: nearly all actives have a fitted effect of over 50% in size. In short, it runs like this: (§1)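 Real-time, nonlytic viability: 600 HepG2 cells/well mixed with NanoLuc enzyme plus prosubstrate; 5 h settle, compound (DMSO) added by pintool; luminescence monitored over 40 h at 37 C.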
Experiment [3] is described as follows: qHTS RealTime-Glo MT Cell Viability Assay in HEK293 cells - 32 hour (AID 1224868). Note: top concentration of the series differs between compounds; nearly all actives have a fitted effect of over 50% in size. In short, it runs like this: (§2)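 Cells + reagent dispensed (600 cells/well, HEK293) → 5 h at 37 C/5% CO2 → 23 nL compound in DMSO pinned → 40 h at 37 C → luminescence read at 0, 8, 16, 24, 32, 40 h.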
Experiment [4] is described as follows: A CellTox Green Cytotoxicity Assay to monitor cytotoxicity in HEK293 cells - 0 hour (AID 1224869). Note: nearly all actives have a fitted effect of over 50% in size. In short, it runs like this: (§3)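 Cytotoxicity was tracked continuously in HEK293 cells by a DNA-binding dye excluded from viable cells. Compounds were transferred in DMSO 5 h after seeding; fluorescence was recorded at intervals up to 40 h.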
The nature of experiment [5]: qHTS RealTime-Glo MT Cell Viability Assay in HepG2 cells - 40 hour (AID 1224870). Note: nearly all actives have a fitted effect of over 50% in size. In a few lines: (§4)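 Real-time viability: cells seeded at 600 per well together with NanoLuc and cell-permeant prosubstrate, compounds added after 5 h incubation. Luminescence tracked at 0, 8, 16, 24, 32 and 40 h of exposure.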
Experiment [6] can be described thus: A CellTox Green Cytotoxicity Assay to monitor cytotoxicity in HEK293 cells - 40 hour (AID 1224871). Note: nearly all actives have a fitted effect of over 45% in size. Note: potency is the fitted concentration of half-maximal effect. In short, it runs like this: as §3
Experiment [7] in a line: qHTS RealTime-Glo MT Cell Viability Assay in HEK293 cells - 16 hour (AID 1224872). Note: nearly all actives have a fitted effect of over 50% in size. Note: potency is the fitted concentration of half-maximal effect. In a few lines: as §2
Experiment [8] is described as follows: qHTS RealTime-Glo MT Cell Viability Assay in HepG2 cells - 8 hour (AID 1224873). Note: nearly all actives have a fitted effect of over 55% in size. In short, it runs like this:
as §4

The nature of experiment [9]: qHTS RealTime-Glo MT Cell Viability Assay in HEK293 cells - 40 hour (AID 1224874). Note: nearly all actives have a fitted effect of over 50% in size. To be noted: RealTime-Glo luminescence; max response: stronger effect = lower value. In a few lines:
(§5)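 Nonlytic bioluminescent viability monitoring. HEK293 at 600 cells/well with reagent; 5 h settle; compound transfer by pintool; plates held at 37 C and read at set time points.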

A short description of experiment [10]: A CellTox Green Cytotoxicity Assay to monitor cytotoxicity in HEK293 cells - 24 hour (AID 1224875). Note: nearly all actives have a fitted effect of over 45% in size. In a few lines: as §3
Experiment [11] can be described thus: A CellTox Green Cytotoxicity Assay to monitor cytotoxicity in HepG2 cells - 16 hour (AID 1224876). Note: nearly all actives have a fitted effect of over 45% in size. Note: potency is the fitted concentration of half-maximal effect. In a few lines:
(§6)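 Real-time, homogeneous cytotoxicity readout: dead-cell DNA staining by CellTox Green in HepG2 monolayers, fluorescence measured at timed intervals up to 40 h of continuous compound exposure.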

Experiment [12] in a line: qHTS RealTime-Glo MT Cell Viability Assay in HepG2 cells - 32 hour (AID 1224877). Note: nearly all actives have a fitted effect of over 55% in size. In short, it runs like this: as §1
A short description of experiment [13]: A CellTox Green Cytotoxicity Assay to monitor cytotoxicity in HepG2 cells - 24 hour (AID 1224878). Note: nearly all actives have a fitted effect of over 45% in size. Note: potency is the fitted concentration of half-maximal effect. In short, it runs like this: as §6
The nature of experiment [14]: A CellTox Green Cytotoxicity Assay to monitor cytotoxicity in HepG2 cells - 40 hour (AID 1224879). Note: nearly all actives have a fitted effect of over 40% in size. Note: potency is the fitted concentration of half-maximal effect. In a few lines:
as §6

Experiment [15] is described as follows: qHTS RealTime-Glo MT Cell Viability Assay in HEK293 cells - 0 hour (AID 1224880). In a few lines:
as §5

Experiment [16] can be described thus: A CellTox Green Cytotoxicity Assay to monitor cytotoxicity in HEK293 cells - 32 hour (AID 1224881). Note: nearly all actives have a fitted effect of over 40% in size. Note: potency is the fitted concentration of half-maximal effect. In short, it runs like this: as §3
The nature of experiment [17]: A CellTox Green Cytotoxicity Assay to monitor cytotoxicity in HepG2 cells - 0 hour (AID 1224882). Note: nearly all actives have a fitted effect of over 35% in size. In a few lines:
as §6

Experiment [18] can be described thus: A CellTox Green Cytotoxicity Assay to monitor cytotoxicity in HepG2 cells - 32 hour (AID 1224883). Note: nearly all actives have a fitted effect of over 50% in size. Note: potency is the fitted concentration of half-maximal effect. In a few lines: as §6
Experiment [19] in a line: qHTS assay to identify small molecule antagonists of the estrogen related receptor (ERR) signaling pathway from Tox21 library (AID 1224848). Note: nearly all actives have a fitted effect of over 50% in size. In a few lines:
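Antagonist-mode screen of the Tox21 10K library in an NTP-provided ERR reporter cell line; 18 h compound exposure at 37 C, luminescence measured with ONE-Glo.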

Experiment [20] in a line: qHTS assay to identify small molecule agonists of the estrogen related receptor (ERR) signaling pathway from Tox21 library (AID 1224849; calls by dose curve; note: nearly all actives have a fitted effect of over 15% in size). To be noted: ERR reporter cell line, ONE-Glo luciferase, 18 h. In a few lines:
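Agonist signal is luciferase luminescence from an ERR reporter cell line treated 18 h at 37 C with DMSO-dissolved compounds, read 30 min after ONE-Glo addition at room temperature.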
% is set by controls: 0 for no effect and ±100 for the full control effect.

As for `CCCC[n+]1ccccc1C`, the Potency result in [1], in experiment [2], in experiment [3], in experiment [4], in [5] and in experiment [6] was “inactive” throughout. For the same compound, the Potency entry in experiment [7], in experiment [8], in experiment [10], in experiment [11], in experiment [12] and in experiment [13] was “inactive” throughout. The Potency entry in experiment [14], in [16], in experiment [17] and in experiment [18] was “inactive” throughout. Also, the max response in [9] is 0.73% (inactive) [middle of 6 runs]. The result in experiment [15] was inactive.

For `CC(=O)O`, the Potency entry in experiment [1], in experiment [2], in experiment [3], in experiment [4], in experiment [5] and in experiment [6] was “inactive” each time. For the same compound, the Potency result in experiment [7], in experiment [8], in [10], in experiment [11], in [12] and in experiment [13] was “inactive” each time. In addition, the Potency result in experiment [14], in experiment [16], in experiment [17] and in [18] was “inactive” throughout. Also, in experiment [9], the max response is 1.59% (inactive) [middle of 4 runs]. In addition, the compound was called inactive in experiment [15].

For `O=c1nc(O)n(Cl)c(=O)n1Cl`, the Potency entry in experiment [1], in [19], in experiment [3], in experiment [4], in experiment [5] and in experiment [6] was “inactive” in each case. Also, the Potency entry in experiment [7], in experiment [8], in [10], in [11], in experiment [12] and in experiment [13] was “inactive” each time. For the same compound, the Potency entry in [14], in [16], in experiment [17] and in experiment [18] was “inactive” each time. For the same compound, the activity change, positive = activation in experiment [20] (at 92.4 µM (top of the series)) was 9.16% (inactive) and 1.98% (inactive) and 3.37% (inactive). In addition, in experiment [9], the max response is 3.95% (inactive) and 2.22% (inactive). The compound was called inactive in experiment [15].

On to `CCCC[n+]1ccc(C)cc1`, for which the Potency entry in experiment [1] was “inactive and 89.3 µM (active)”; in [6], “inactive and 21.8 µM (active)”; in [7] it was 34.5 µM (active) and inactive; in experiment [11], “inactive and 54.7 µM (active)”; in experiment [13], “inactive and 48.7 µM (active)”; in [14], “inactive and 48.7 µM (active)”. Moreover, the Potency result in [16] was “inactive and 21.8 µM (active)”; in experiment [18] it was “inactive and 48.7 µM (active)”. For the same compound, the Potency entry in experiment [2], in [3], in experiment [4], in experiment [5], in [8] and in experiment [12] was “inactive” throughout. Also, the Potency result in [17] is “inactive”. Also, the outcome in experiment [15] was inactive.

`COCC(=O)N(c1c(C)cccc1C)C(C)C(=O)OC` (stereo unspecified): the Potency entry in experiment [1], in experiment [19], in experiment [3], in experiment [4], in [5] and in experiment [6] was “inactive” in each case. Besides, the Potency entry in [7], in [8], in [10], in experiment [11], in experiment [12] and in experiment [13] was “inactive” throughout. The Potency result in [14], in experiment [16], in experiment [17] and in experiment [18] was “inactive” throughout. The activity change, positive = activation is 5.38% (inactive) in [20] (at 42.5 µM (top of the series)); 1.31% (inactive) and 1.04% (inactive) in experiment [20] (at 92.4 µM (top of the series)). The max response in experiment [9] was 7.37% (inactive) and 3.62% (inactive) and 0.316% (inactive). For the same compound, the compound was called inactive in [15].
